Values joined by “and” are separate entries in the source; they are usually repeats but may differ in a detail not shown here. Equal entries are not always repeated. Some compounds were tested as several samples or in several runs, with calls that do not always agree. Active and inactive are the calls of the source. The calls were made as follows: active = hit-call score of the fitted dose curve at least 0.9, where 1 is the maximum; inactive = score below 0.9.
Assay: CCTE_Shafer_MEA_acute_network_burst_percentage: CCTE's Neural Acute Assay for Percentage of Network Bursts, Shafer Lab (AID 2284022);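 also: curves fitted for loss so actives lower network burst percentage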
Outline: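 Rat primary cortical neuron networks on 48-well MEA plates, DIV 13 or 15, treated acutely with compound (0.03-40 uM, at least three wells). Percent of spikes within network bursts compared between 40-min recordings before and during exposure at 37 C, expressed as percent change.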

Structure (SMILES) | outcome | AC50
FC(F)C(F)(F)OCC(Cn1cncn1)c1ccc(Cl)cc1Cl (stereo not drawn) | inactive | 
C=C(C)[C@H]1Cc2c(ccc3c2O[C@@H]2COc4cc(OC)c(OC)cc4[C@@H]2C3=O)O1 | inactive | 
CC(=NC#N)N(C)Cc1ccc(Cl)nc1 | inactive | 
COc1cc(OC)nc(Sc2cccc(Cl)c2C(=O)O)n1 | inactive | 
CCCOCC(=Nc1ccc(Cl)cc1C(F)(F)F)n1ccnc1 | inactive | 
CCc1cccc(C)c1N(C(=O)CCl)C(C)COC (stereo not drawn) |  | 21.9 µM (active)
CC(C)[C@H](C(=O)O[C@H](C#N)c1cccc(Oc2ccccc2)c1)c1ccc(Cl)cc1 |  | 0.962 µM (active)
CCOP(=S)(Oc1cnc(C(C)(C)C)nc1)OC(C)C (stereo not drawn) |  | 24.6 µM (active)
CN1COCN(Cc2cnc(Cl)s2)C1=N[N+](=O)[O-] | inactive | 
CCOC(=O)CC(SP(=O)(OC)OC)C(=O)OCC (stereo not drawn) | inactive | 
Nc1c(Cl)cc([N+](=O)[O-])cc1Cl |  | 26 µM (active)
CSC1=N[C@@](C)(c2ccccc2)C(=O)N1Nc1ccccc1 | inactive | 22.1 µM (active)
C#CCC1=C(C)C(OC(=O)C2C(C=C(C)C)C2(C)C)CC1=O (stereo not drawn) |  | 14.6 µM (active)
O=C(O)c1cc(Oc2ccc(C(F)(F)F)cc2Cl)ccc1[N+](=O)[O-] | inactive | 
C[N+]1(C)CCCCC1 | inactive | 
CN(C)NC(=O)CCC(=O)O | inactive | 
CCOP(=O)(NC(C)C)Oc1ccc(SC)c(C)c1 (stereo not drawn) | inactive | 

Structure (SMILES) | outcome | AC50
CC[C@H](C)[C@H]1O[C@]2(C=C[C@@H]1C)C[C@@H]1C[C@@H](C/C=C(\C)[C@@H](O[C@H]3C[C@H](OC)[C@@H](O[C@H]4C[C@H](OC)[C@@H](NC)[C@H](C)O4)[C@H](C)O3)[C@@H](C)/C=C/C=C3\CO[C@@H]4[C@H](O)C(C)=C[C@@H](C(=O)O1)[C@]34O)O2 |  | 43 nM (active) and 1.55 µM (active)
N#CSCSC#N |  | 30.5 µM (active)
CCOP(=S)(OCC)SCCSCC | inactive | 
COP(=O)(NC(C)=O)SC (stereo not drawn) | inactive | 
CCOP(=S)(OCC)Oc1ccc2c(C)c(Cl)c(=O)oc2c1 |  | 27.2 µM (active)
O=[N+]([O-])c1cc(C(F)(F)F)c(Cl)c([N+](=O)[O-])c1Nc1ncc(C(F)(F)F)cc1Cl |  | 1.13 µM (active)
CNC(=O)ON=C(SC)C(=O)N(C)C | inactive | 
CN(C)[C@@H]1C(=O)C(C(N)=O)=C(O)[C@@]2(O)C(=O)C3=C(O)c4c(O)cccc4[C@@](C)(O)[C@H]3[C@H](O)[C@@H]12 | inactive | 
CC(C)=CC1C(C(=O)OCN2C(=O)C3=C(CCCC3)C2=O)C1(C)C (stereo not drawn) | inactive | 
CC(COc1ccc(Oc2ccccc2)cc1)Oc1ccccn1 (stereo not drawn) |  | 32.7 µM (active)
CCc1cnc(C2=NC(C)(C(C)C)C(=O)N2)c(C(=O)O)c1 (stereo not drawn) | inactive | 
CC(C)N(C(=O)SCC(Cl)=C(Cl)Cl)C(C)C |  | 25.7 µM (active) and 20 µM (active)
COP(=O)(OC)C(O)C(Cl)(Cl)Cl (stereo not drawn) | inactive | 
Cc1ccn2nc(S(=O)(=O)Nc3c(F)cccc3F)nc2n1 | inactive | 
CC1=NNC(=O)N(/N=C/c2cccnc2)C1 | inactive | 
C[Si](Cn1cncn1)(c1ccc(F)cc1)c1ccc(F)cc1 |  | 20 µM (active)

Assay: CCTE_Shafer_MEA_acute_cross_correlation_area: CCTE's Neural Acute Assay for Area of Cross Correlation, Shafer Lab (AID 2284024);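 also: curves fitted for loss of cross-correlation area so actives lower synchrony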
Outline: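 Rat primary cortical neurons on 48-well MEA, DIV 13 or 15; compounds 0.03-40 uM. Baseline and post-exposure 40 min recordings at 37 C; percent change in area under pooled inter-electrode cross-correlation near zero lag, relative to DMSO.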

Structure (SMILES) | outcome | AC50
FC(F)C(F)(F)OCC(Cn1cncn1)c1ccc(Cl)cc1Cl (stereo not drawn) | inactive | 
C=C(C)[C@H]1Cc2c(ccc3c2O[C@@H]2COc4cc(OC)c(OC)cc4[C@@H]2C3=O)O1 | inactive | 
CC(=NC#N)N(C)Cc1ccc(Cl)nc1 | inactive | 
COc1cc(OC)nc(Sc2cccc(Cl)c2C(=O)O)n1 | inactive | 
CCCOCC(=Nc1ccc(Cl)cc1C(F)(F)F)n1ccnc1 |  | 0.44 µM (active)
CCc1cccc(C)c1N(C(=O)CCl)C(C)COC (stereo not drawn) | inactive | 
CC(C)[C@H](C(=O)O[C@H](C#N)c1cccc(Oc2ccccc2)c1)c1ccc(Cl)cc1 | inactive | 
CCOP(=S)(Oc1cnc(C(C)(C)C)nc1)OC(C)C (stereo not drawn) | inactive | 
CN1COCN(Cc2cnc(Cl)s2)C1=N[N+](=O)[O-] | inactive | 
CCOC(=O)CC(SP(=O)(OC)OC)C(=O)OCC (stereo not drawn) | inactive | 
Nc1c(Cl)cc([N+](=O)[O-])cc1Cl | inactive | 
CSC1=N[C@@](C)(c2ccccc2)C(=O)N1Nc1ccccc1 | inactive | 
C#CCC1=C(C)C(OC(=O)C2C(C=C(C)C)C2(C)C)CC1=O (stereo not drawn) | inactive | 
O=C(O)c1cc(Oc2ccc(C(F)(F)F)cc2Cl)ccc1[N+](=O)[O-] | inactive | 
C[N+]1(C)CCCCC1 | inactive | 
CN(C)NC(=O)CCC(=O)O | inactive | 
CCOP(=O)(NC(C)C)Oc1ccc(SC)c(C)c1 (stereo not drawn) | inactive | 

Structure (SMILES) | outcome | AC50
CC[C@H](C)[C@H]1O[C@]2(C=C[C@@H]1C)C[C@@H]1C[C@@H](C/C=C(\C)[C@@H](O[C@H]3C[C@H](OC)[C@@H](O[C@H]4C[C@H](OC)[C@@H](NC)[C@H](C)O4)[C@H](C)O3)[C@@H](C)/C=C/C=C3\CO[C@@H]4[C@H](O)C(C)=C[C@@H](C(=O)O1)[C@]34O)O2 | inactive | 0.00626 µM (active)
N#CSCSC#N | inactive | 
CCOP(=S)(OCC)SCCSCC | inactive | 
COP(=O)(NC(C)=O)SC (stereo not drawn) | inactive | 
CCOP(=S)(OCC)Oc1ccc2c(C)c(Cl)c(=O)oc2c1 | inactive | 
O=[N+]([O-])c1cc(C(F)(F)F)c(Cl)c([N+](=O)[O-])c1Nc1ncc(C(F)(F)F)cc1Cl |  | 0.263 µM (active)
CN(C)[C@@H]1C(=O)C(C(N)=O)=C(O)[C@@]2(O)C(=O)C3=C(O)c4c(O)cccc4[C@@](C)(O)[C@H]3[C@H](O)[C@@H]12 | inactive | 
CC(C)=CC1C(C(=O)OCN2C(=O)C3=C(CCCC3)C2=O)C1(C)C (stereo not drawn) | inactive | 
CC(COc1ccc(Oc2ccccc2)cc1)Oc1ccccn1 (stereo not drawn) | inactive | 
CON=C(C(=O)OC)c1ccccc1CON=C(C)c1cccc(C(F)(F)F)c1 |  | 0.162 µM (active)
CCc1cnc(C2=NC(C)(C(C)C)C(=O)N2)c(C(=O)O)c1 (stereo not drawn) | inactive | 
CC(C)N(C(=O)SCC(Cl)=C(Cl)Cl)C(C)C | inactive | 
COP(=O)(OC)C(O)C(Cl)(Cl)Cl (stereo not drawn) | inactive | 
Cc1ccn2nc(S(=O)(=O)Nc3c(F)cccc3F)nc2n1 | inactive | 
CC1=NNC(=O)N(/N=C/c2cccnc2)C1 | inactive | 
C[Si](Cn1cncn1)(c1ccc(F)cc1)c1ccc(F)cc1 |  | 1.67 µM (active)

Reference: PubChem BioAssay (EPA / NIEHS)
